# Screening results: PubChem, Broad Institute
# The full list was thinned out, with hits kept by preference.
# PDI turbidity: inhibitors of human PDI, primary screen, biochemical, turbidity, single point, plate reader; Protein disulfide-isomerase (Homo sapiens), P07237; 0.052% of 350,000 active; AID 588391, 2011; PDI insulin aggregation turbidity, A650, 90 min; inhibition, % at 10 µM;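 active means mean inhibition across replicates of 30% or more, whatever share of single replicates reach that level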
# SIRT5 block: SIRT5 desuccinylase inhibitors, primary screen, biochemical, fluorescence imaging, single point, set 5. AID 652115, 2013. inhibition, % at 15 µM. 1.1% of 330,000 active. NAD-dependent protein deacylase sirtuin-5, mitochondrial (Homo sapiens), Q9NXA8. Purified SirT5, succinyl-peptide AMC, trypsin-coupled fluorescence; in the data active means inhibition above about 15%
# ERAP1 HTS inh: human ERAP1 aminopeptidase inhibitors, primary screen, biochemical, single point, plate reader | recombinant ERAP1, Leu-AMC fluorescence, 60 min | inhibition, % at 10.7 µM | 0.15% of 340,000 active;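 active means mean replicate inhibition of at least 30%, or all replicates individually reaching that 30% level; inactive means mean below 30% and not every replicate reaching it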;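 further: 0% = neutral control wells and 100% = L-leucinethiol positive control wells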
# Target sequence (Q9NZ08 whole entry, looked up): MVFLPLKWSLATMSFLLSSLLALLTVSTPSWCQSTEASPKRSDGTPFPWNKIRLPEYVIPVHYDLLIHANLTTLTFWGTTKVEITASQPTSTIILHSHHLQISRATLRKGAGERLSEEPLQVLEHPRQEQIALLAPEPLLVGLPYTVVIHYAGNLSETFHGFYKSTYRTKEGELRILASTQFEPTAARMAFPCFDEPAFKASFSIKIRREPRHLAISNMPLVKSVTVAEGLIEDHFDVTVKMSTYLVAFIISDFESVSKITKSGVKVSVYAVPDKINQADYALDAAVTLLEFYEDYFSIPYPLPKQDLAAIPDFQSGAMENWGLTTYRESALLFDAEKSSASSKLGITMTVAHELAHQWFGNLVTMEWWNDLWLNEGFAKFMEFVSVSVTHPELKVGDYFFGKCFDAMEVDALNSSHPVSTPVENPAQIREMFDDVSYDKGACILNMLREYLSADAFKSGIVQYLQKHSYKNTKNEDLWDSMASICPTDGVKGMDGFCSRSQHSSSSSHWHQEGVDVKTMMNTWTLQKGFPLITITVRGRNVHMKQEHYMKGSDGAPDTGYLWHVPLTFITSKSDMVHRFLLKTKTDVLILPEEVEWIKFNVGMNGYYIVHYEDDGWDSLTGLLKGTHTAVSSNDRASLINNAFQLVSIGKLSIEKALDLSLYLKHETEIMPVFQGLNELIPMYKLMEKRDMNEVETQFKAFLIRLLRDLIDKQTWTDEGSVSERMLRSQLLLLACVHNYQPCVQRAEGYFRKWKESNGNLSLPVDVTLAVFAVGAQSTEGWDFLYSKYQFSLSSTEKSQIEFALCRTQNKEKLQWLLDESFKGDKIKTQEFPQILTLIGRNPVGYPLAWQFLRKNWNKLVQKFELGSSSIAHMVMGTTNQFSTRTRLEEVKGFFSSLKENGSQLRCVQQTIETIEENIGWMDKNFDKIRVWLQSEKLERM
# HDAC3 inhib: HDAC3 deacetylase inhibitors, primary screen, biochemical, fluorescence, cell-free homogeneous. Histone deacetylase 3 (Homo sapiens), O15379. recombinant HDAC3, fluorogenic peptide/trypsin coupled. inhibition, % at 8.3 µM. 0.15% of 320,000 active. AID 2718, 2010; in the data active means inhibition above about 26%, passing the limit was not always enough
# ERp5 block: inhibitors of ERp5-driven insulin aggregation, primary screen, biochemical, turbidity, absorbance 650 nm, single point; Protein disulfide-isomerase A6 (Homo sapiens), Q15084; 90 min; inhibition, % at 9.99 µM; 0.05% of 350,000 active;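 active means mean replicate inhibition above about 25%, with every replicate also reaching it, limit read from the data, passing the limit was not always enough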
# Numbers without * were called inactive; x = no result given; ! = repeats disagree.
SMILES,PDI turbidity,SIRT5 block,ERAP1 HTS inh,HDAC3 inhib,ERp5 block
CCS(=O)(=O)Nc1ccc2c(c1)C(=O)N(C)C[C@H](OC)[C@H](C)CN(C(=O)c1ccc3c(c1)OCO3)[C@@H](C)CO2,x,-6.4,1.7,x,4.8
Nc1ccccc1NC(=O)c1ccccc1,9.6,x,x,74.9*,x
Cc1ccc(CN2CC(=O)N3[C@@H](CO)[C@@H](c4ccc(Br)cc4)[C@@H]3C2)cc1,x,-0.7,-0.1,x,-11.0
C[C@H]1CN([C@@H](C)CO)C(=O)Cc2cc(NS(=O)(=O)c3ccc(Cl)cc3)ccc2O[C@H]1CN(C)Cc1ccncc1,x,-1.6,-1.2,x,3.6
O=C1c2ccccc2C(=O)N1OS(=O)(=O)c1ccccc1,x,x,x,44.3*,x
O=C(O)CN1C(=O)/C(=C\c2ccccc2OCc2ccc(F)cc2)SC1=S,12.6,5.2,32.3*,4.1,3.5
O=C(Nc1ccccc1F)N1CCCCN2[C@H](CO)[C@H](c3ccc(C4=CCCC4)cc3)[C@@H]2C1,x,1.6,-0.7,x,-2.9
COc1ccc(NC(=O)CN2CCN(c3ccccn3)CC2)cc1Cl,-3.2,29.2*,-1.1,-0.9,-1.9
Cc1ccc(C(=O)NNC(=O)c2nn(-c3ccc(F)cc3)ccc2=O)cc1,-4.0,2.8,5.8,4.3,0.2
CCOc1cc(/C=C(\C#N)C(=O)NCc2cccnc2)ccc1O,-2.8,-4.8,-5.4,12.0,1.8
Cc1cc(=O)[nH]c2c1c(C)nn2-c1ccccc1,11.2,x,x,8.5,x
COCCOC(=O)N1C(=O)[C@@]2(c3cc(C#Cc4ccc(OC)cc4)ccc31)[C@H](C(=O)N1CCN(c3ncccn3)CC1)[C@H]1C(=O)O[C@H](c3ccccc3)[C@H](c3ccccc3)N1[C@@H]2c1ccccc1OCCO,x,12.7,0.1,x,-2.0
C[C@@H]1CN([C@H](C)CO)S(=O)(=O)c2ccc(/C=C/c3ccccc3)cc2O[C@@H]1CN(C)C(=O)NC1CCCC1,x,21.1*,-0.6,x,-6.3
O=C(NC1CC1)C1CCN(C2CCN(C(=O)CC3=CCCCC3)CC2)CC1,2.5,28.9*,1.0,1.2,3.1
Cc1cc(C)cc(OCC(=O)Nc2ccccc2C(=O)N2CCOCC2)c1,37.2*,-1.0,-1.2,-0.2,0.8
CC(C)OC(=O)C[N+](C)(C)CCN1C(=O)C2C(c3ccccc3)C=CC(c3ccccc3)C2C1=O (stereo not drawn),4.2,25.5*,-1.7,-3.9,-3.0
C[C@H]1CN([C@@H](C)CO)S(=O)(=O)c2ccc(/C=C/c3ccccc3)cc2O[C@H]1CN(C)Cc1ccc(C(=O)O)cc1,x,19.4*,-0.2,x,3.4
Cc1noc(C)c1S(=O)(=O)Nc1ccc2c(c1)C(=O)N([C@H](C)CO)C[C@H](C)[C@H](CN(C)Cc1ccc(Cl)c(Cl)c1)OCCCC[C@@H](C)O2,x,9.2,-0.3,x,-13.6
Cc1ccccc1OCC(=O)NCCNC(=O)c1ccccn1,-2.8,30.2*,-1.5,-4.0,0.2
C[C@H]1CN([C@@H](C)CO)C(=O)c2cc(NC(=O)CCN3CCOCC3)ccc2O[C@H]1CN(C)S(C)(=O)=O,x,-1.3,1.4,x,-0.3
O=C(Nc1ccc(C(F)(F)F)cc1)N1C[C@@H]2N[C@H](C1)C2c1ccc(-c2cccc(F)c2)cc1 (stereo partly drawn),x,15.1*!,-3.6,x,-0.6
Fc1ccc(-c2nc3ccc(Cl)cn3c2Cc2cccc(F)c2)cc1,x,18.6*,0.8,x,-22.2
CCCCc1c(C)c(C#N)c2nc3ccccc3n2c1NCCN(C)C,-6.7,-4.0,-9.9,x,2.0
CC(C)NC(=O)NNC(=O)c1nn(-c2ccc(F)cc2)ccc1=O,-3.4,22.2*,x,5.7,2.3
O=C(C1=C[C@H](C2CCCCC2)C[C@H](OCc2ccc(CO)cc2)O1)N1CCCC1,x,-0.4,2.3,x,-4.6
SMILES,PDI turbidity,SIRT5 block,ERAP1 HTS inh,HDAC3 inhib,ERp5 block
O=C(NC(=S)Nc1ccc(Cl)cc1)c1cncc(Br)c1,20.2,x,-1.3,-2.9,-6.4
C[C@@H]1CCCCO[C@H](CN(C)C(=O)CCC(F)(F)F)[C@@H](C)CN([C@@H](C)CO)C(=O)c2cc(NC(=O)C3CCCCC3)ccc2O1,x,17.9*,-4.7,x,5.8
C[C@@H]1CCCCO[C@@H](CN(C)C(=O)Nc2ccc(C(F)(F)F)cc2)[C@H](C)CN([C@H](C)CO)C(=O)c2cc(NC(=O)c3ccncc3)ccc2O1,x,11.1,1.8,x,-5.5
COC(=O)C[C@@H]1CC[C@H]2[C@@H](COC[C@@H](O)CN2C(=O)Nc2ccccc2OC)O1,x,0.4,1.7,x,-5.1
CCCc1ccc(-c2cc(NC(=O)CSc3nnc(N)s3)n(-c3ccccc3)n2)cc1,19.3,20.3*,-2.0,15.8,3.0
Cc1cccc(OCC(=O)Nc2ccccc2C(=O)N2CCOCC2)c1,-5.9,x,x,1.7,x
CCn1ncc(-c2cc(C(=O)O)no2)c1C,x,1.4,0.3,47.2*,0.6
CCCCCCCCCCCCCCCCCCNc1ccn(C2OC(COP(=O)(O)OCC3OC(n4cc(F)c(=O)[nH]c4=O)CC3O)C(O)C2O)c(=O)n1 (stereo not drawn),-19.9,35.5*,8.4,x,-10.0
CC(C)(C)c1cc(-c2nc(N)nc(N)n2)c(O)c(C(C)(C)C)c1,-4.6,x,2.2,29.1*,-4.4
COc1ccccc1NC(=O)CN1CCOCC1,-2.1,-2.2,-1.2,-5.7,0.8
O=C(O)CSc1ncnc2c1sc1nc(-c3ccccc3)c3c(c12)CCC3,1.0,18.1*,-1.8,-0.7,-3.3
C[C@H](CO)N1C[C@H](C)[C@H](CN(C)Cc2cccc(C(F)(F)F)c2)OCc2ccccc2-c2ccccc2C1=O,x,19.6*,0.5,x,2.7
C[C@@H]1CN([C@@H](C)CO)C(=O)c2cc(NC(=O)NC3CCCCC3)ccc2O[C@@H](C)CCCCO[C@@H]1CN(C)C(=O)c1ccccc1,x,1.3,-0.1,x,-4.5
C[C@@H]1CN([C@H](C)CO)C(=O)c2cc(NC(=O)NC3CCCCC3)ccc2O[C@H]1CN(C)C(=O)Nc1ccc2c(c1)OCO2,x,0.2,0.6,x,6.1
COc1ccc(C#Cc2ccc3c(c2)O[C@H](CN(C)C(=O)Nc2cccc(OC)c2)[C@H](C)CN([C@@H](C)CO)S3(=O)=O)cc1,x,0.7,-0.9,x,-0.9
C[C@H]1CN([C@@H](C)CO)C(=O)c2cc(NC(=O)CCN3CCOCC3)ccc2O[C@@H]1CN(C)Cc1ccc(C(F)(F)F)cc1,x,1.6,-1.7,x,0.5
CCS(=O)(=O)Nc1ccc2c(c1)C(=O)N(C)[C@H]1CC[C@@H](CC(=O)NC)O[C@@H]1CO2,x,-2.5,0.4,x,1.5
